This is a sample that favours compounds with a hit; in the whole collection about 6.2% have one here.
KinaseGlo FLuc: Counterscreen for Luciferase (Kinase-Glo TM) Inhibition | Kinase-Glo luciferase, ATP luminescence, 8 min | Potency, µM (series often up to 38.3 µM), most hits filed as inhibitors | 0.28% of 200,000 active | AID 1379, 2008; also: nearly all actives have a fitted effect of over 60% in size
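Compounds were added to a substrate mix at pH 7.2 (50 mM imidazole, 10 uM ATP, within the enzyme's linear range), followed by Kinase-Glo detection reagent; luminescence was measured after 8 minutes at ambient temperature.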
VP16 counter: VP16 counterscreen qHTS for inhibitors of ROR gamma transcriptional activity | Potency, µM (doses to about 53.6 µM), hits mostly inhibitors | 3.5% of 310,000 active | AID 2546, 2010 | Drosophila S2 Gal4-VP16 UAS-luciferase, luminescence, 20 h;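 also: Gal4-VP16 expression switched on by copper sulfate through the metallothionein promoter; nearly all actives have a fitted effect of over 50% in size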
RORg inh: qHTS for inhibitors of ROR gamma transcriptional activity; 5.4% of 310,000 active; Drosophila S2 Gal4-RORgamma UAS-luciferase reporter, 20 h; Nuclear receptor ROR-gamma (Mus musculus), P51450; Potency, µM (doses to about 53.6 µM), hits mostly inhibitors; also: nearly all actives have a fitted effect of over 60% in size
Target sequence (P51450 whole entry, looked up, the tested form may be a part): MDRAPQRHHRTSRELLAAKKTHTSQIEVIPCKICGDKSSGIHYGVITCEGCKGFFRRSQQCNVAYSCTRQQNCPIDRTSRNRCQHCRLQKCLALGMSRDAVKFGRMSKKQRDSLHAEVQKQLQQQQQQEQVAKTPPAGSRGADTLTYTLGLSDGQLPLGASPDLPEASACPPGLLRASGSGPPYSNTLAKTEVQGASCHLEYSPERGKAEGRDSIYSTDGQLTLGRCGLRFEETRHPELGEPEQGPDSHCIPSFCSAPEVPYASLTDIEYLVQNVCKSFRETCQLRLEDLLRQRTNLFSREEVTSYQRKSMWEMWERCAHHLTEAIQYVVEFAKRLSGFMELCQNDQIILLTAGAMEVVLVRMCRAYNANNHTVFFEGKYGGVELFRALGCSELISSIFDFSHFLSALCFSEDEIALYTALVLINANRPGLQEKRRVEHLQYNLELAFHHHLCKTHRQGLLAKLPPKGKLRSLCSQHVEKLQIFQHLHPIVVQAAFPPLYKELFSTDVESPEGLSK
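Stably transfected Drosophila Schneider cells are the test system, with ROR gamma fused to Gal4 and luciferase under UAS control; luminescence is read after 20 hr of 700 uM copper sulfate induction at ambient temperature.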
Large screens that a line does not name were inactive. Calls follow the shape of the dose curve; as a rule, active = well fitted curve in the direction sought with a large enough effect; inconclusive = small, poorly fitted or top-dose-only effect, or another doubt; inactive = no such curve, though single readings can be large; an effect the other way counts as inactive or inconclusive.

COc1ccc(-n2c(CCc3ccccc3)nnc2SCC(=O)c2ccccc2)cc1	none
O=C1C(C=NCc2ccccn2)=C(O)c2ccccc21	VP16 counter 5µM, RORg inh 2.5µM
Cc1cc(C)c(Cn2cnc3ccccc32)c(C)c1	RORg inh 5.62µM
COc1ccc(/C=C\C(=O)CC(O)(c2ccccc2)C(F)(F)F)cc1 (stereo unspecified)	RORg inh inconclusive
CCn1cc([N+](=O)[O-])c(C(=O)N2N=C(c3ccc4ccccc4c3)CC2c2ccccc2O)n1 (stereo unspecified)	none
CCc1nnc(NC(=O)CSc2ncnc3scc(-c4ccc(C)cc4)c23)s1	none
CN(C)CCN(Cc1ccco1)C(=O)c1oc2ccccc2c1NC(=O)COc1ccccc1	none (no result: KinaseGlo FLuc)
Cc1snnc1C(=O)NC(=S)Nc1ccccc1	VP16 counter 5.6µM, RORg inh 4.5µM (no result: KinaseGlo FLuc)
CCOC(=O)C1=C(C)N(CCO)C(=O)NC1c1ccccc1 (stereo unspecified)	none
O=C(NCCC1=CCCCC1)C1CCN(S(=O)(=O)c2cnc[nH]2)CC1	none (no result: VP16 counter)
COc1cccc(-c2nc3ccccc3s2)c1	VP16 counter inconclusive
Oc1ccccc1/C=N/Nc1ncc(Br)cn1	VP16 counter inconclusive
S=c1[nH]cc(Cc2ccccc2)s1	VP16 counter inconclusive, RORg inh 13µM
Cc1cc(C)cc(OCC(=O)OC/C(O)=C(\C#N)c2nc3ccccc3[nH]2)c1	VP16 counter 16µM, RORg inh 13µM
CC1(C)CC(=O)C(C=Nc2cccnc2/N=C/C2=C(O)CC(C)(C)CC2=O)=C(O)C1	RORg inh 10µM
Cc1c(Cl)cn2c(=O)cc(CN3CCN(c4ccccc4)CC3)nc2c1Cl	none
N#C/C(=C/Nc1ccccc1C(=O)O)C(N)=O	none (no result: KinaseGlo FLuc)
CCc1nn(CC(=O)NCCc2ccc(S(N)(=O)=O)cc2)c(=O)c2cc3sccc3n12	none (no result: KinaseGlo FLuc)
C/C(=N\NC(=O)c1ccccc1)c1ccccc1F	none
Cn1c(=O)[nH]c(=O)c2c1nc(N1CCN(CCO)CC1)n2Cc1ccccc1	none (no result: KinaseGlo FLuc)
CC/C(=N\NC(=S)Nc1cc(C)ccc1C)c1ccc(OC(F)F)cc1	RORg inh inconclusive
CC(=O)N/C(=C\c1ccc(C)o1)C(=O)NCc1ccccc1	none (no result: KinaseGlo FLuc)
CS(=O)(=O)c1cnc2c(-c3ccc(F)cc3)cnn2c1N	RORg inh 11.2µM
CC1=NN(C(N)=S)C(=O)C1N=Nc1c(C)cc(C)cc1C (stereo unspecified)	VP16 counter 1.78µM, RORg inh 0.501µM
CCCNC(=O)c1cc2c3ccccc3n(C)c2s1	none
CCOC(=O)c1cc(-c2ccccc2)sc1NC(=S)Nc1cccc(C)n1	none
CC(Cc1ccccc1)NC(=O)CC(c1ccccc1)c1ccccc1O (stereo unspecified)	none (no result: KinaseGlo FLuc)
CC(C)(C)NC(=O)NCCc1ccccc1	none (no result: KinaseGlo FLuc)
CCN(CC)S(=O)(=O)c1ccc(-c2nnc(SCC(N)=O)n2CC)cc1	none
Cc1cc(NC(=O)CSc2ncc(CO)n2Cc2ccc(F)cc2)no1	none (no result: KinaseGlo FLuc)
CN1CCNC(=O)C1CC(=O)NCCc1ccccc1F (stereo unspecified)	none
C/C(=N\NC(=S)NCc1ccccc1)c1ccc2ccccc2c1	VP16 counter 4.47µM, RORg inh 2.51µM
CN(C)C(=O)CSc1cccc2cccnc12	VP16 counter inconclusive, RORg inh 10µM
CC(C)CNC(=O)CSc1ccc(Cl)cc1	none
COC(=O)c1[nH]c2ccccc2c1NC(=O)C(C)N1CCN(C(=O)c2ccco2)CC1 (stereo unspecified)	none
Cn1cc(/C=C(\C#N)C(=O)Nc2cccc([N+](=O)[O-])c2)c2ccccc21	none
COCCN(Cc1ccccc1)C(=S)Nc1ccc(Cl)cc1	RORg inh 7.08µM
CCCCOc1ccc(C(=O)NCC(=O)NC(C)CCc2ccccc2)cc1 (stereo unspecified)	none (no result: KinaseGlo FLuc)
O=C(CN(Cc1ccc(Cl)cc1)C(=O)c1csnn1)NCc1ccc(F)cc1	none (no result: KinaseGlo FLuc)
O=[N+]([O-])c1cc(/C=N/N/C(=N/c2ccccn2)c2ccccn2)ccc1O	VP16 counter 4.5µM, RORg inh 1.4µM
CC(C)(C)OC(=O)N/N=C\c1ccc([N+](=O)[O-])s1	VP16 counter inconclusive
Cc1occc1C(=O)N/N=C/C(Br)=C\c1ccccc1	VP16 counter inconclusive (no result: KinaseGlo FLuc)
c1cncc(-c2nnc(SCc3nc4ccccc4[nH]3)o2)c1	RORg inh inconclusive
O=C(O)c1ccc(N=Cc2c(O)ccc3ccccc23)cc1	VP16 counter inconclusive (no result: KinaseGlo FLuc)
O=C(CCc1nc2ccccc2n1-c1ccccc1)NCCO	none
Cc1ccc(-c2n[nH]c(=S)n2/N=C/c2cccs2)cc1	VP16 counter 3.16µM, RORg inh 5.01µM
COc1ccc(CC(=S)NCCc2ccccc2)cc1	none (no result: KinaseGlo FLuc)
Cc1ccc(-c2nn(-c3ccccc3)cc2/C=N/n2c(-c3cccs3)n[nH]c2=S)cc1	RORg inh inconclusive (no result: KinaseGlo FLuc)
COCCOC(=O)C1=C(C)N(c2ccccc2)C(=O)NC1c1cccc([N+](=O)[O-])c1 (stereo unspecified)	VP16 counter 17.8µM, RORg inh inconclusive
CCN(Cc1ccccc1)S(=O)(=O)c1ccc(C(=O)Nc2nnc(C3CC3)o2)cc1	VP16 counter 0.562µM
COCCOC(=O)C1=C(C)NC(=S)NC1/C=C/c1ccccc1 (stereo unspecified)	none
CC(Cc1ccccc1)C(=O)NCCc1c[nH]c2ccccc12 (stereo unspecified)	RORg inh inconclusive
Cc1cc(C)nc(-n2nc(C)c3c(=O)[nH]c(C(F)(F)F)nc32)n1	none
CC(C)CCn1c(O)c(N=Nc2ccccn2)c2ccccc21	VP16 counter 11µM, RORg inh 14µM
Cc1ccc2nc(-c3ccccc3)cn2c1	KinaseGlo FLuc 8.9µM, VP16 counter 2.8µM, RORg inh 1.6µM

Source: PubChem BioAssay (National Center for Advancing Translational Sciences (NCATS))
